Inconclusive results are not listed. Entries that show only a call come without a potency. Calls of active or inactive are those of the source. Calls follow the shape of the dose curve; as a rule, active = well fitted cell-killing curve with a large enough effect; inconclusive = small, poorly fitted or top-dose-only effect, or effect the other way; inactive = no such curve, though single readings can be large or run the other way.
Potency is read from the fitted curve at half-maximal effect.

The test system of this assay is CASKI. The experiment in a line: Confirmatory qHTS for gynecologic anti-cancer compounds from libraries of approved drugs and bioactive compounds. Also: nearly all actives have a fitted effect of over 55% in size. As to conditions: gynecologic cancer cell panel viability, ATPlite luminescence, 48 h; series mostly up to 57.6 µM. An excerpt:
National Center for Advancing Translational Sciences [NCATS] Assay Overview: Chemotherapeutic drug responses vary from cancer to cancer and from patient to patient. These variations could be caused by a number of factors including patient genomic background, tumor mutations, tumor heterogeneity, and aspects of drug treatment. Chemotherapeutic drug resistance is also a common issue and can lead to ineffective treatment and patient death. Here we have profiled the cell killing effects of thousands of compounds to characterize the responses in three gynecological cancers, identify cancer-selective compounds, and understand the diversity of responses to these compounds from pan-cancer suppressors to single cell line selective compounds. In this assay, we screened a 7,914 compound drug library that included approved drug and bioactive compounds in six ovarian, three cervical, and two placental cancer cell lines using the ATPlite assay for cell viability. ATPlite is a luminescence based assay reliant on the conversion of a luciferase substrate to light in the presence of ATP. As a cytotoxic compound will suppress growth and decrease the number of cells, the concentration of ATP will decrease, and less light signal will be detected in the well. Hits were selected from the primary screen for follow-up confirmation. For the confirmation screens, the ovarian cancer cell lines included CAOV-3, SK-OV-3, SW 626, ES-2, PA-1, and TOV-21G. The cervical cancer cell lines included HeLa, Ca Ski, and C-33 A. The placental cancer cell lines included JEG-3 and JAR. HEK 293T cells were used as the control cell line to determine the selectivity index. The ATPlite assay was used to determine the IC50 values.
Assay Protocol Summary: 1,000 cells in 4 uL of media were dispensed into white, solid bottom 1536-well plates using a Multidrop Combi (Thermo Scientific). The Assay plates were incubated for 16 hours at 37 C with 5% CO2 in assay plates, followed by the addition of 23 nL of DMSO or drug dissolved in DMSO. . Each compound was assayed in 11 concentrations (1:3 dilution) from 57.5 uM to 0.977 nM, using the automated Wako 1536 Pin Tool workstation and incubated at 37 C with 5% CO2 48 hours. 4 uL of ATPlite, the ATP monitoring reagent, was then added to the each well of the assay plates using the Multidrop Combi reagent dispenser followed by incubation for 15 minutes at room temperature. The resulting luminescence was measured using the ViewLux plate reader.
As to `C[C@H]1CCC/C=C/C2C[C@H](O)C[C@H]2[C@H](O)/C=C/C(=O)O1` (some centres undefined), the Potency is 0.611 µM (active). Turning to `C[C@]12CC[C@H]3[C@@H](CCC4=CC(=O)CC[C@@H]43)[C@@H]1CC[C@@H]2OC(=O)CCc1ccccc1`, the Potency entry was “inactive”. Then `CCOc1ccccc1-n1c(C(C)N2CCN(C(=O)COc3ccc(Cl)cc3)CC2)nc2ccccc2c1=O` (centres undefined), with “inactive”; and `CCN1CCN(C(=O)Cc2ccc(Nc3ncc(F)c(Nc4ccc(C(=O)Nc5ccccc5Cl)cc4)n3)cc2)CC1`, with “inactive”. Next, `Cc1sc2c(c1C)C(c1ccc(Cl)cc1)=NC(CC(=O)OC(C)(C)C)c1nnc(C)n1-2` (centres undefined): 7.69 µM (active); `O=C(O)Cc1ccccc1`: “inactive”. Next, `C=C(C)[C@H]1Cc2c(ccc3c2O[C@@H]2COc4cc(OC)c(OC)cc4[C@@H]2C3=O)O1`: 0.109 µM (active); `C/C=C(/C)C(=O)O[C@H]1C(C)=C2[C@H]([C@@H]1OC(=O)CCCCCCC)[C@@](C)(OC(C)=O)C[C@H](OC(=O)CCC)[C@@]1(O)[C@H]2OC(=O)[C@@]1(C)O`: 34.3 µM (active). With `CCC(=O)O[C@H]1CC[C@H]2[C@@H]3CCC4=CC(=O)CC[C@]4(C)[C@H]3CC[C@]12C`, the Potency entry was “inactive”.

Source of the values: PubChem BioAssay AID1345085 (National Center for Advancing Translational Sciences (NCATS), 2018).
